Assay results published in PubChem BioAssay (NCI).
The panel holds about 83,000 compounds, 20% with a hit somewhere; the sample as a whole holds those more often.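 Step 1: grow cells in 96-well plates. Step 2: add test compound at a single concentration. Step 3: incubate 48 h. Step 4: record percent growth.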 Activity calls are given as the source filed them. How the source made its calls: active means growth percent below 10; inactive means the rest.

What was measured:
Test in all cases: NCI-60 one-dose screen, 48 h (100 = growth as untreated, 0 = no growth, -100 = all killed)
Settings in all cases: 10 µM unless noted
SN12C renal = system: SN12C renal
UO-31 renal = system: UO-31 renal
TK-10 renal = system: TK-10 renal
ACHN renal = system: ACHN renal
A498 renal = system: A498 renal
CCRF-CEM leukemia = system: CCRF-CEM leukemia
MOLT-4 leukemia = system: MOLT-4 leukemia
CAKI-1 renal = system: CAKI-1 renal

Measured: growth

Cc1cc(C)c2c(NC(=O)Nc3ccc(Cl)c(Cl)c3)n[nH]c2n1
inactive: SN12C renal 103% | UO-31 renal 90.2% | TK-10 renal 112% | ACHN renal 109% | A498 renal 101% | CCRF-CEM leukemia 102% | MOLT-4 leukemia 98.3%

COc1cc(C2CC(c3ccc(Cl)cc3)=NN2C=O)ccc1OS(=O)(=O)c1ccc(C)cc1 (centres undefined)
inactive: SN12C renal 97.1% | UO-31 renal 85.2% | TK-10 renal 110% | ACHN renal 90.9% | CAKI-1 renal 81.4% | A498 renal 74.1% | CCRF-CEM leukemia 76.3% | MOLT-4 leukemia 91.5%

CCCOC(=O)C1c2cc3c(cc2CC(C)C1C(=O)OCCC)OCO3 (centres undefined)
inactive: SN12C renal 104% | UO-31 renal 65.7% | TK-10 renal 94.2% | ACHN renal 101% | A498 renal 99.8% | MOLT-4 leukemia 90.9%

CC1=NOCC(=O)N1
inactive: SN12C renal 102% | UO-31 renal 96.5% | TK-10 renal 103% | ACHN renal 102% | CAKI-1 renal 96.3% | A498 renal 111% | CCRF-CEM leukemia 90.3% | MOLT-4 leukemia 102%

Oc1ccc(Nc2ncnc3c2sc2ncccc23)cc1
inactive: SN12C renal 17.1% | TK-10 renal 59.7% | CAKI-1 renal 13.1% | CCRF-CEM leukemia 16% | MOLT-4 leukemia 12.2%
active: UO-31 renal -9.84% | ACHN renal 9.05% | A498 renal 8.96%

[Ag].[Ag].[NH-]S(=O)(=O)c1ccc(N=Nc2cc(N=Nc3ccc(S([NH-])(=O)=O)cc3)c3c(NC(=O)C(Cl)Cl)cccc3c2OC(=O)C(Cl)Cl)cc1.[c-]1nccs1.[c-]1nccs1
inactive: SN12C renal 89.6% | UO-31 renal 69.4% | TK-10 renal 108% | ACHN renal 52.3% | CAKI-1 renal 59.1% | A498 renal 101% | CCRF-CEM leukemia 44.7% | MOLT-4 leukemia 78.4%

NC(=O)c1noc(C(=O)c2ccccc2)c1N
inactive: SN12C renal 99.7% | UO-31 renal 90.2% | TK-10 renal 92.5% | ACHN renal 99.6% | CAKI-1 renal 98.6% | A498 renal 72% | CCRF-CEM leukemia 98.8% | MOLT-4 leukemia 95.1%

CC(=O)N1N=C(c2ccc(C)cc2)CC1c1cn(-c2ccccc2)nc1-c1cccc(Nc2ccnc3cc(Cl)ccc23)c1 (centres undefined)
inactive: SN12C renal 46.2% | UO-31 renal 77.1% | TK-10 renal 61.3% | ACHN renal 81.2% | CAKI-1 renal 101% | A498 renal 82.2% | MOLT-4 leukemia 23.4%
active: CCRF-CEM leukemia -19.7%

Fc1ccc(-c2ccnc3nc(-c4ccncc4)nn23)cc1
inactive: SN12C renal 110% | UO-31 renal 84.5% | TK-10 renal 96.6% | ACHN renal 104% | CAKI-1 renal 92.1% | A498 renal 83.8% | CCRF-CEM leukemia 110% | MOLT-4 leukemia 94.9%

Cc1cc(C)c(C#N)c(SCC(=O)c2sc3c(C#N)c(C)cc(C)[n+]3c2[O-])n1
inactive: SN12C renal 31.4% | UO-31 renal 45.5% | TK-10 renal 35.3% | ACHN renal 31%
active: CAKI-1 renal -6.91% | A498 renal -6.21% | CCRF-CEM leukemia 9.64% | MOLT-4 leukemia 2.71%

O=Cc1ccc2nc(C(Cl)(Cl)Cl)ccc2c1
inactive: SN12C renal 104% | UO-31 renal 81.8% | TK-10 renal 101% | ACHN renal 101% | CAKI-1 renal 99.7% | A498 renal 93.6% | CCRF-CEM leukemia 91.9% | MOLT-4 leukemia 98.4%

O=C(Nc1ccc2[nH]c3ccccc3c2c1)c1ccccc1Cl
inactive: SN12C renal 61.3% | UO-31 renal 65.7% | TK-10 renal 49.7% | ACHN renal 70% | CAKI-1 renal 27.2% | A498 renal 44.7% | CCRF-CEM leukemia 40.1% | MOLT-4 leukemia 33.4%

COc1ccc(C2CC(c3ccc(Nc4ccnc5cc(Cl)ccc45)cc3)=NN2c2ccccc2)cc1 (centres undefined)
inactive: SN12C renal 91.9% | UO-31 renal 93.9% | TK-10 renal 109% | ACHN renal 97.2% | CAKI-1 renal 85.1% | A498 renal 49.7% | CCRF-CEM leukemia 69.8% | MOLT-4 leukemia 52.3%

CC(=O)Nc1nonc1-c1nc2ccccc2n1Cc1ccc(C(C)(C)C)cc1
active: A498 renal -4.2%
inactive: SN12C renal 82.2% | UO-31 renal 46.1% | TK-10 renal 95.5% | ACHN renal 82.1% | CAKI-1 renal 69% | CCRF-CEM leukemia 78.4% | MOLT-4 leukemia 51.7%

CCCCCCCCCCCCCCCc1cc(O)ccc1[N+](=O)[O-]
inactive: SN12C renal 75.5% | UO-31 renal 58.6% | TK-10 renal 112% | ACHN renal 91.9% | CAKI-1 renal 72.9% | A498 renal 98% | MOLT-4 leukemia 32.2%
active: CCRF-CEM leukemia 9.46%

CCCCn1c(C)nc2ccc(Nc3nc(Cl)nc4nc[nH]c34)cc21
inactive: SN12C renal 74.6% | UO-31 renal 57.8% | TK-10 renal 67.3% | ACHN renal 79% | CAKI-1 renal 60.5% | CCRF-CEM leukemia 53% | MOLT-4 leukemia 37.9%
active: A498 renal -0.303%

CC(C)NC(=O)OCC#CCOC(=O)NC(C)C
inactive: SN12C renal 102% | UO-31 renal 79.8% | TK-10 renal 99.3% | ACHN renal 108% | CAKI-1 renal 91.7% | A498 renal 104% | CCRF-CEM leukemia 103% | MOLT-4 leukemia 101%

c1ccc2c(Cc3csc4ccccc34)csc2c1
inactive: SN12C renal 97.1% | UO-31 renal 47.5% | TK-10 renal 106% | ACHN renal 93.1% | A498 renal 107% | CCRF-CEM leukemia 94.2% | MOLT-4 leukemia 87%

Cc1nc2ccc(Nc3nc(Cl)nc(N4CCOCC4)n3)cc2n1Cc1ccccc1
inactive: SN12C renal 78.2% | UO-31 renal 73.8% | TK-10 renal 44.7% | ACHN renal 79.4% | CAKI-1 renal 104% | A498 renal 91.7% | CCRF-CEM leukemia 45.7% | MOLT-4 leukemia 25.8%

COc1ccc(C2=NN(C=O)C(c3ccc(OS(=O)(=O)c4ccc(C)cc4)c(OC)c3)C2)cc1 (centres undefined)
inactive: SN12C renal 76.9% | UO-31 renal 53.9% | TK-10 renal 73.2% | ACHN renal 69.1% | CAKI-1 renal 52.7% | A498 renal 39.6% | CCRF-CEM leukemia 37.9% | MOLT-4 leukemia 40.7%

O=C(N=Nc1c(Cl)c(O)c2ccccc2c1O)C(=O)Nc1cccc(C(F)(F)F)c1
active: CCRF-CEM leukemia 6.57%
inactive: SN12C renal 13.2% | UO-31 renal 38.7% | TK-10 renal 116% | ACHN renal 58.4% | CAKI-1 renal 54.6% | A498 renal 84.9% | MOLT-4 leukemia 35.2%

COc1ccc(C(=O)/C=C/c2cn(-c3ccccc3)nc2-c2cccc(Nc3ccnc4cc(Cl)ccc34)c2)cc1
inactive: SN12C renal 89.8% | UO-31 renal 86.6% | TK-10 renal 120% | ACHN renal 103% | A498 renal 94.8% | CCRF-CEM leukemia 48.3% | MOLT-4 leukemia 104%

CC(=O)c1c(C)nc(-c2cc(C)cc(Cl)c2)nc1-c1cccc(Oc2ccccc2)c1
inactive: SN12C renal 80.1% | UO-31 renal 85.2% | TK-10 renal 93.6% | ACHN renal 99.6% | A498 renal 41.3% | CCRF-CEM leukemia 32.5% | MOLT-4 leukemia 27.9%

O=C1CC2(O)CSc3nc(=O)cc(n32)N1 (centres undefined)
inactive: SN12C renal 96.9% | UO-31 renal 82.7% | TK-10 renal 106% | ACHN renal 101% | CAKI-1 renal 92.5% | A498 renal 104% | CCRF-CEM leukemia 101% | MOLT-4 leukemia 107%

Cc1cc(C)c2c(n1)sc1c(Nc3ccc(OCc4ccccc4)cc3)ncnc12
inactive: SN12C renal 101% | UO-31 renal 85.1% | TK-10 renal 92.4% | ACHN renal 106% | CAKI-1 renal 97.5% | A498 renal 78.3% | CCRF-CEM leukemia 86.6% | MOLT-4 leukemia 101%

Cc1ccc(-c2nc3ccccc3c(=O)n2/N=C/c2cccc3ccccc23)cc1
inactive: SN12C renal 82.3% | UO-31 renal 48.3% | TK-10 renal 101% | ACHN renal 80.7% | CAKI-1 renal 54.4% | A498 renal 109% | CCRF-CEM leukemia 55.2% | MOLT-4 leukemia 55.9%

O=C(Nc1ccc(Oc2ccc(Nc3nc4ccccc4s3)cc2)cc1)Nc1ccc(Cl)c(C(F)(F)F)c1
active: SN12C renal 1.99% | ACHN renal 3.09% | A498 renal -18.3% | CCRF-CEM leukemia 5.88% | MOLT-4 leukemia 5.65%
inactive: UO-31 renal 14.1% | TK-10 renal 12.6% | CAKI-1 renal 12.4%

COc1ccc2cc(-c3nc(C)c(C(C)=O)c(-c4ccc(C)cc4)n3)ccc2c1
inactive: SN12C renal 95.5% | UO-31 renal 72.9% | TK-10 renal 93.9% | ACHN renal 98.7% | CAKI-1 renal 79.5% | A498 renal 83% | CCRF-CEM leukemia 89.7% | MOLT-4 leukemia 106%

Cc1ccc2cc3c(NC(=O)c4cccnc4)nn(C)c3nc2c1
inactive: SN12C renal 101% | UO-31 renal 78.6% | TK-10 renal 103% | ACHN renal 89% | CAKI-1 renal 85.7% | A498 renal 91.7% | CCRF-CEM leukemia 72.2% | MOLT-4 leukemia 94.3%

Cc1cc(C)c2c(n1)sc1c(Nc3ccc(O)cc3)ncnc12
active: UO-31 renal -10.3%
inactive: SN12C renal 21.5% | TK-10 renal 59.1% | ACHN renal 16% | CAKI-1 renal 15.8% | A498 renal 18.6% | CCRF-CEM leukemia 16.6% | MOLT-4 leukemia 14.3%
